# Measured values from PubChem BioAssay AID1159580 (chemical genetic matrix, 2015).
# About 2,000 (36%) of roughly 5,500 compounds were called active. Roughly 18% stayed inconclusive and do not appear here. This is one part of the list. Values without a mark were called inactive. No stated cut-off is given here; in the data, active means normalized growth mostly below about 0.91 (no sharp cut-off); inconclusive means no clear call, values can overlap the other calls; inactive means mostly above about 0.92.
# Assay: chemical genetic growth profiling, strain panel (AID 1159580);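 further: tested at 20 µM; growth read once vehicle control cultures reached saturation at 30 °C; 1 = growth at the plate median or of vehicle wells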
# Conditions: S. cerevisiae deletion strains, growth OD
structure (smiles),measurement,setting,value
Cc1nc2c(OCc3ccccc3)cccn2c1CC#N,normalized growth,"locus YAL040C, strain CLN3, stronger effect = lower value",0.99
same,normalized growth,"locus YCL061C, strain MRC1 (second series), stronger effect = lower value",0.996
same,normalized growth,"locus YDR363W, strain ESC2, stronger effect = lower value",0.987
same,normalized growth,"locus YER002W, strain NOP16, stronger effect = lower value",0.991
same,normalized growth,"locus YGR078C, strain PAC10, stronger effect = lower value",0.996
same,normalized growth,"locus YMR263W, strain SAP30, stronger effect = lower value",1
same,normalized growth,"locus YMR307W, strain GAS1, stronger effect = lower value",0.974
same,normalized growth,"locus YNL153C, strain GIM3, stronger effect = lower value",0.994
same,normalized growth,"locus YNL175C, strain NOP13, stronger effect = lower value",0.991
same,normalized growth,"locus YNL197C, strain WHI3, stronger effect = lower value",1
same,normalized growth,"locus YNL224C, strain SQS1, stronger effect = lower value",0.995
same,normalized growth,"locus YNL322C, strain KRE1, stronger effect = lower value",1.01
same,normalized growth,"locus YOR083W, strain WHI5 (second series), stronger effect = lower value",0.97
same,normalized growth,"locus YPL241C, strain CIN2, stronger effect = lower value",1
CC(C)(C)c1csc(NC(=O)Nc2ccc(Cl)cc2)n1,normalized growth,"locus YAR019C, strain CDC15, stronger effect = lower value",0.989
same,normalized growth,"locus YBL105C, strain PKC1, stronger effect = lower value",0.972
same,normalized growth,"locus YBR135W, strain CKS1, stronger effect = lower value",0.973
same,normalized growth,"locus YBR136W, strain MEC1, stronger effect = lower value",0.976
same,normalized growth,"locus YBR160W, strain CDC28, stronger effect = lower value",0.985
same,normalized growth,"locus YDL017W, strain CDC7, stronger effect = lower value",0.982
same,normalized growth,"locus YDL028C, strain MPS1, stronger effect = lower value",0.973
same,normalized growth,"locus YDL101C, strain DUN1, stronger effect = lower value",0.974
same,normalized growth,"locus YDL108W, strain KIN28, stronger effect = lower value",0.978
same,normalized growth,"locus YDL132W, strain cdc53, stronger effect = lower value",0.974
same,normalized growth,"locus YDL214C, strain PRR2, stronger effect = lower value",0.684 (active)
same,normalized growth,"locus YDR052C, strain DBF4, stronger effect = lower value",0.983
same,normalized growth,"locus YDR054C, strain cdc34, stronger effect = lower value",0.974
same,normalized growth,"locus YDR226W, strain ADK1, stronger effect = lower value",0.973
same,normalized growth,"locus YDR477W, strain SNF1, stronger effect = lower value",0.605 (active)
same,normalized growth,"locus YER123W, strain YCK3, stronger effect = lower value",0.466 (active)
same,normalized growth,"locus YER133W, strain GLC7, stronger effect = lower value",0.534 (active)
same,normalized growth,"locus YFL009W, strain cdc4, stronger effect = lower value",0.972
same,normalized growth,"locus YFL029C, strain CAK1, stronger effect = lower value",0.97
same,normalized growth,"locus YFR003C, strain YPI1, stronger effect = lower value",0.981
same,normalized growth,"locus YFR019W, strain FAB1, stronger effect = lower value",0.722 (active)
same,normalized growth,"locus YFR028C, strain CDC14, stronger effect = lower value",0.97
same,normalized growth,"locus YGR040W, strain KSS1, stronger effect = lower value",0.634 (active)
same,normalized growth,"locus YGR052W, strain FMP48, stronger effect = lower value",0.304 (active)
same,normalized growth,"locus YGR092W, strain DBF2, stronger effect = lower value",0.48 (active)
same,normalized growth,"locus YHR030C, strain SLT2, stronger effect = lower value",0.39 (active)
same,normalized growth,"locus YHR079C, strain IRE1, stronger effect = lower value",0.509 (active)
same,normalized growth,"locus YHR082C, strain KSP1, stronger effect = lower value",0.466 (active)
same,normalized growth,"locus YHR205W, strain SCH9, stronger effect = lower value",0.583
same,normalized growth,"locus YIL147C, strain SLN1, stronger effect = lower value",0.972
same,normalized growth,"locus YJL095W, strain BCK1, stronger effect = lower value",0.345 (active)
same,normalized growth,"locus YJL128C, strain PBS2, stronger effect = lower value",0.905
same,normalized growth,"locus YJL157C, strain FAR1, stronger effect = lower value",0.81
same,normalized growth,"locus YJR016C, strain ILV3, stronger effect = lower value",0.981
same,normalized growth,"locus YJR066W, strain TOR1 (second series), stronger effect = lower value",0.625 (active)
same,normalized growth,"locus YJR066W, strain TOR1, stronger effect = lower value",0.452 (active)
same,normalized growth,"locus YKL048C, strain ELM1, stronger effect = lower value",0.609 (active)
same,normalized growth,"locus YKL067W, strain YNK1, stronger effect = lower value",0.732 (active)
same,normalized growth,"locus YKL101W, strain HSL1, stronger effect = lower value",0.441 (active)
same,normalized growth,"locus YKL193C, strain SDS22, stronger effect = lower value",0.981
same,normalized growth,"locus YKL203C, strain TOR2, stronger effect = lower value",0.565 (active)
same,normalized growth,"locus YLR113W, strain HOG1, stronger effect = lower value",0.28 (active)
same,normalized growth,"locus YLR133W, strain CKI1, stronger effect = lower value",0.687 (active)
same,normalized growth,"locus YLR403W, strain SFP1, stronger effect = lower value",0.601 (active)
same,normalized growth,"locus YML070W, strain DAK1, stronger effect = lower value",0.441 (active)
same,normalized growth,"locus YMR001C, strain CDC5, stronger effect = lower value",0.97
same,normalized growth,"locus YMR205C, strain PFK2 (second series), stronger effect = lower value",0.705 (active)
same,normalized growth,"locus YMR277W, strain FCP1, stronger effect = lower value",0.974
same,normalized growth,"locus YNL006W, strain LST8, stronger effect = lower value",0.979
same,normalized growth,"locus YNL020C, strain ARK1, stronger effect = lower value",0.67 (active)
same,normalized growth,"locus YNL161W, strain CBK1, stronger effect = lower value",0.969
same,normalized growth,"locus YNL183C, strain NPR1, stronger effect = lower value",0.281 (active)
same,normalized growth,"locus YNL207W, strain RIO2, stronger effect = lower value",0.97
same,normalized growth,"locus YNL222W, strain SSU72, stronger effect = lower value",0.983
same,normalized growth,"locus YNL307C, strain MCK1 (second series), stronger effect = lower value",0.553 (active)
same,normalized growth,"locus YOL078W, strain AVO1, stronger effect = lower value",0.982
same,normalized growth,"locus YOL136C, strain PFK27, stronger effect = lower value",0.719
same,normalized growth,"locus YOR061W, strain CKA2, stronger effect = lower value",0.732
same,normalized growth,"locus YOR119C, strain RIO1, stronger effect = lower value",0.524 (active)
same,normalized growth,"locus YOR231W, strain MKK1, stronger effect = lower value",0.5 (active)
same,normalized growth,"locus YOR329C, strain SCD5, stronger effect = lower value",0.982
same,normalized growth,"locus YPL031C, strain PHO85, stronger effect = lower value",0.43 (active)
same,normalized growth,"locus YPL153C, strain RAD53, stronger effect = lower value",0.481 (active)
same,normalized growth,"locus YPL204W, strain HRR25, stronger effect = lower value",0.529 (active)
same,normalized growth,"locus YPL209C, strain IPL1, stronger effect = lower value",0.98
same,normalized growth,"locus YPL256C, strain CLN2, stronger effect = lower value",0.44 (active)
same,normalized growth,"locus YPR025C, strain CCL1, stronger effect = lower value",0.977
same,normalized growth,"locus YPR106W, strain ISR1, stronger effect = lower value",0.97
same,normalized growth,"locus YPR111W, strain DBF20, stronger effect = lower value",0.967
same,normalized growth,"strain NNK1, stronger effect = lower value",0.953
same,normalized growth,"strain TSCII, stronger effect = lower value",0.981
